# Measurements published in ChEMBL document CHEMBL3988442, “University of Dundee, Small-Polar-MMV Screening Library” (2021).
# In all, about 48,000 compounds went through this assay and about 13,000 (27%) showed an effect of 50% or more. The list shows a part of the results.
# System: Wolbachia pipientis
# Assay: Anti-Wolbachia Cell-Based Screen
# Format: functional
# Parameters: scale not given: in the data most compounds retested in dose-response had high values
# Details: 5 µM
row,SMILES,Percent Effect [%]
1,CC(C)C1CN(S(=O)(=O)c2ccc(C#N)cc2)CCS1 (stereo unspecified),-10.5
2,Cc1cc(CN2CCC(N(C)Cc3nnc(C4CC4)n3C)C2)on1 (stereo unspecified),124.1
3,CC(C)[C@]1(O)CN(C(=O)CNC(N)=O)C[C@H]1C,90.92
4,CS(=O)(=O)NC[C@@H]1OC[C@H]2CN(C(=O)c3ccc[nH]3)CC[C@H]21,-14.53
5,Cn1cc(CN2CC[C@@H]3[C@@H](CCC(=O)N3CC3CCNCC3)C2)cn1,-8.948
6,O=C1N(CCO)CCCC12CCN(Cc1noc(C3CCCC3)n1)C2 (stereo unspecified),-14.7
7,O=C(c1cc2c(s1)CCC2)N1CCC(c2cnccn2)CC1,151.2
8,Cc1ncsc1CN1CCOC(C)(C(=O)N(C)C)C1 (stereo unspecified),112.2
9,CCOCCn1nc(C)cc1C(=O)N1CC[C@](O)(CC)[C@H](O)C1,-19.56
10,CCc1ccc(CN2CCc3[nH]nc(C(=O)N4CCNC(=O)C4)c3C2)o1,-23.7
11,O=C(NCc1ccccc1F)NC1CCCN(c2ncccn2)C1 (stereo unspecified),7.135
12,COc1ccc(COCC(O)CNC(=O)c2cc(C)cc(C)c2)cc1 (stereo unspecified),13.74
13,CC(NCc1cn(CCC(N)=O)c2ccccc12)c1nncn1C (stereo unspecified),-5.557
14,c1ccc2c(N3CCSCC3)cnnc2c1,-7.227
15,CC(C)NC(=O)C1CCN(C(C)C(=O)N2CCc3sccc3C2)CC1 (stereo unspecified),-8.464
16,Cn1ccnc1CNC(=O)Nc1ccc(OC2CCC2)c(F)c1,1.11
17,CC[C@H](C)Nc1nccc(-c2cnc3sccn3c2=O)n1,96.29
18,O=C(Cc1cccs1)NCc1ccnc(OC2CCOCC2)c1,-13.9
19,COCCNC(=O)C1(c2ccccc2C)CCOCC1,3.195
20,CC(C)CN1CCc2[nH]cnc2C12CCN(C(=O)c1cccnc1)CC2,1.531
21,COc1ccc(-n2nnc(C(N)=O)n2)cc1,106.9
22,O=C(O)C1CN(Cc2cccc(-c3ccccn3)c2)CCO1 (stereo unspecified),102.3

row,SMILES,Percent Effect [%]
1,Cc1nc(CN2C[C@@H]3CN(C(=O)c4ccoc4C)C[C@@H]3C2=O)cs1,-24.28
2,COCC1CC2(CCN(C(=O)c3occc3C)CC2)CN1C(C)C.O=C(O)C(F)(F)F (stereo unspecified),98.04
3,Cn1cc(CN2CCCC3(CCN(C(=O)c4ccccn4)C3)C2)cn1.O=C(O)C(F)(F)F.O=C(O)C(F)(F)F.O=C(O)C(F)(F)F (stereo unspecified),5.668
4,CC(C)(C)n1ncc2c1CCCC2NCc1cccc2c1OCO2 (stereo unspecified),3.56
5,COCCOc1ccnc(-c2noc([C@@H]3CCCN3CC(C)C)n2)c1,-7.911
6,CN1CCC(CCc2ccnc(Nc3cnccn3)c2)CC1,95.48
7,Cc1ccc(C(=O)N2CC[C@H]3O[C@@H](c4noc(C)n4)C[C@H]3C2)o1,6.095
8,CC(O)CC(C)(C)CNC(=O)Nc1cnn(-c2ccccc2F)c1 (stereo unspecified),-9.575
9,Cc1nn(C)c(C)c1S(=O)(=O)NCCn1ccc(-c2cccs2)n1,-20.8
10,CC(Oc1cccc(Cl)c1)C(=O)Nc1cnn(CCN(C)C)c1 (stereo unspecified),-6.613
11,O=C(C[S+]([O-])Cc1ccccc1F)N1CCc2sccc2C1 (stereo unspecified),15.13
12,CS(=O)(=O)CCCN1CCN(C(C#N)c2ccccc2)CC1 (stereo unspecified),95.09
13,O=C(C1CCCC1)N1CCN(Cc2ccncc2)[C@@H]2CS(=O)(=O)C[C@@H]21,-3.8
14,O=C(CCn1cccn1)NCCOc1cccc(Cl)c1,87.31
15,CC(NC(=O)Nc1cccnc1N1CCOCC1)c1ccccc1 (stereo unspecified),-4.6
16,CCC[C@H]1CN(S(=O)(=O)c2cc(C)ccc2C)C[C@@H]1N,-30.29
17,O=C(NCC1CCOCC1)c1cc(-c2ccncc2)c2cnccc2n1,108.8
18,CCCC(=O)NC(Cc1ccc(C)cc1)c1ccccn1 (stereo unspecified),-7.589
19,CC(C)Cc1cc(CC2(NCc3ccccc3Cl)COC2)no1,-7.466
20,Cc1ccsc1C(=O)N1CCCN(Cc2cscn2)CC1,92.98
21,CCc1nc(CN2CCCN(c3cnc4ccccc4n3)CC2)no1,-8.028
22,COc1c(C)cnc(CN(C)C(=O)c2ccccc2O)c1C,-2.97

row,SMILES,Percent Effect [%]
1,Cc1cnc(CNC(=O)NCCOc2ncccc2Cl)s1,0.4061
2,CC(C(=O)NCC1CCCCC1)S(=O)(=O)Cc1csc(-c2cccs2)n1 (stereo unspecified),-22.28
3,CN1CCC2(CCN(Cc3nccs3)CC2)C1=O.O=C(O)C(F)(F)F,4.782
4,Cc1ccccc1CN1CCN(CC(=O)Nc2cccnc2)CC1,7.585
5,CC/N=c1\nc(NCC)nc2n1C(O)(Nc1cccc(C)c1C)CS2 (stereo unspecified),97.63
6,COCCOC[C@]1(CNC(=O)c2ccc(OC)cc2)C[C@@H](O)[C@@H](O)C1,-0.4241
7,COC(=O)c1sccc1S(=O)(=O)NCC1(O)CCOc2ccccc21 (stereo unspecified),-4.679
8,CC(c1ccc(Cl)cc1)N1CCN(CCS(C)(=O)=O)CC1 (stereo unspecified),6.907
9,O=C(NCCOc1ccc(Cl)cc1)N1CCS(=O)(=O)CC1,9.107
10,COc1cccc(-c2noc(-c3ccc(NCC4CC4)nc3)n2)c1OC,-9.972
11,COC(=O)C(C)(C)NC(=O)C1CC(=O)N(C2CC2)C1 (stereo unspecified),103.7
12,Cc1cc(C)n(-c2ccc(C(=O)N3CCCC3c3cnn(C)c3)cc2)n1 (stereo unspecified),-0.5529
13,COCCN1CCC2(CCCN(Cc3ccoc3)C2)C1=O.O=C(O)C(F)(F)F (stereo unspecified),89.97
14,CCOc1cccc(CCNC(=O)Cc2cccc(O)c2)n1,19.48
15,Cc1ccc(-c2csc(-c3cccc(C(=O)O)c3)n2)cc1,-9.33
16,Cc1ccc(SCCCNC(=O)c2cn([C@H]3CC[C@@H](N)CC3)nn2)cc1,-20.01
17,CC(C)N1CCOC(CC(=O)N2CCCN(Cc3cccs3)CC2)C1 (stereo unspecified),115.9
18,NC(=O)CC1CCN(S(=O)(=O)c2cnn(-c3ccccc3)c2)CC1,23.91
19,O=C(NCCNc1cnccn1)N1CCCCCC1,67.88
20,CN(Cc1nc(C(F)(F)F)cs1)C(=O)CCc1cccnc1,99.2
21,CCn1ccc(NC(=O)c2cc(C)on2)n1,120
22,CN1CCN(Cc2cnc3n2CCN(C(=O)c2ccncc2)C3)CC1,9.234

row,SMILES,Percent Effect [%]
1,NC(=O)N1CCCCCC1C1CCN(c2nccc(C(F)(F)F)n2)CC1 (stereo unspecified),-6.613
2,CN1CC(C(=O)NCCc2ccn(-c3ccc(F)cc3)n2)CC1=O (stereo unspecified),-45.08
3,Cc1cc(C)n2nc(C(=O)N3CCCC4(CCOC4)C3)cc2n1 (stereo unspecified),-5.928
4,COc1cccc(S(=O)(=O)CCN2CCN(CCO)CC2)c1,9.306
5,NCC1CN(C(=O)c2cccc(-n3cccn3)c2)CCO1 (stereo unspecified),12.21
6,Cc1nonc1NC(=O)C1SCCc2ccccc21 (stereo unspecified),-22.17
7,CSc1ccc(CN2CCCC3(CNC(=O)c4ccccc4O3)C2)cc1 (stereo unspecified),103.9
8,Cc1noc(C2CCCCN2C(=O)C2CCN(C(C)C)CC2)n1 (stereo unspecified),-32.36
9,Cn1cccc1C(=O)NCc1cnc2n1CCN(CC1CCOCC1)C2.O=C(O)C(F)(F)F,19.82
10,COCCN1CCOCC12CCN(c1ccc(C#N)cc1)CC2.O=C(O)C(F)(F)F,1.624
11,O=C1CC2(CCN(c3nncs3)C2)CN1c1cncnc1 (stereo unspecified),102.2
12,CN1CCC(Cc2noc(-c3cccc(OCC(N)=O)c3)n2)CC1,14.54
13,Cc1noc(CN(Cc2ccc3c(c2)OCCO3)Cc2ccco2)n1,-7.452
14,CCc1cnc(N2CC[C@H]3[C@@H]2CCC(=O)N3c2cccnc2)nc1.O=C(O)C(F)(F)F.O=C(O)C(F)(F)F,93.01
15,Cc1ccc(C(=O)NCCNCC2CNc3ccnn3C2)cc1F (stereo unspecified),-3.46
16,Cc1cnc(-c2nc(O)c3c(n2)CN(C(=O)CC2CCCC2)CC3)cn1,148.5
17,COC(=O)c1ccc(N2CCN(C(=O)C3CCC3)C(C)C2)cc1 (stereo unspecified),-8.706
18,CCc1nc(C2CCCN2c2ncc(C(N)=O)cc2Cl)no1 (stereo unspecified),-14.14
19,Cn1nc(CNC(=O)CC#N)c2c1CN(CC1CC1)CC2.O=C(O)C(F)(F)F,-7.895
20,CC(C)CC1COCCN1C(=O)Cc1cccs1 (stereo unspecified),-4.501
21,Cn1c(=O)[nH]c2cc(C(=O)OCCCn3ccccc3=O)ccc21,-6.987
22,CCc1ncncc1C(=O)NCCNS(=O)(=O)c1ccccc1,12.25

row,SMILES,Percent Effect [%]
1,CCN(CC)C1(Cc2cc(-c3cccc(O)c3)on2)COC1,-3.325
2,CCN(CCC(F)(F)F)S(=O)(=O)c1cccc(F)c1C#N,-15.21
3,CCCn1ncc(C(=O)N2CCN(C3Cc4ccccc4C3)CC2)c1C,1.653
4,Cc1nccn1CC1CCCN1S(=O)(=O)Cc1ccccc1 (stereo unspecified),-11.24
5,CC1(C)CNC(=O)CN(C(=O)COc2ccccc2)C1,99.32
6,CCn1ccnc1CN1CCN(C(C)C(=O)N2CCC(C)CC2)CC1 (stereo unspecified),15.17
7,CN(C)CCNc1ncccc1CNC(=O)Nc1cc(F)cc(F)c1,-8.67
8,N#Cc1cccc(SCCS(N)(=O)=O)c1,2.301
9,COc1ccccc1N1CC(NC(=O)Cn2cc(C)nn2)CC1=O (stereo unspecified),83.28
10,CCOCC1CCN(C(=O)Nc2ccc(-c3csnn3)cc2)C1 (stereo unspecified),-10.06
11,CCC(=O)N1CCCC(c2ncc3c(n2)CCN(C)C3)C1 (stereo unspecified),111.8
12,O=C(O)C(F)(F)F.O=S(=O)(C1CC1)N1CCc2onc(COc3ccccn3)c2C1,-9.105
13,Cc1noc(C)c1CN(C)C(=O)NCCOc1ccc(F)cc1F,-11.52
14,O=C(NCc1cccs1)c1nc2c(o1)CN(c1ncccn1)C2,0.5771
15,Cn1ccnc1C1CCCN(C(=O)c2cc(F)cc(F)c2)C1 (stereo unspecified),106.9
16,Cc1cc(S(=O)(=O)Nc2onc(C)c2C)sc1C,-16.29
17,Cc1ccc(C(=O)N2C[C@@H](N3CCN(C)CC3)[C@H]3OCCC[C@H]32)cn1,115.4
18,CN(Cc1ccco1)C(=O)CN1CCCCC1Cn1cncn1 (stereo unspecified),-0.1414
